Inconclusive results are not listed. Values without a mark were called inactive. Activity calls are given as the source filed them. The call rests on the fitted dose curve; in most records, active means well fitted inhibition curve with a large enough effect; inconclusive means small, poorly fitted or top-dose-only effect; inactive means flat fitted curve, though single readings scatter.
Target: Calcium and integrin-binding protein 1 (Homo sapiens) (UniProt Q99828)
Assay: Primary qHTS for Identification of Calcium Integrin Binding Protein 1 (CIB1) Competitor (AID 1508620);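 further: GST tagged CIB1 binding a fluorescein labelled alphaIIb integrin peptide tracer; top concentration of the series differs between compounds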
Conditions: CIB1-GST / FITC-alphaIIb peptide fluorescence polarization; series mostly up to 57.7 µM; activity change, negative = inhibition: at the top concentration
Method in brief: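 Fluorescence polarization competition: CIB1-GST (1 uM final) preincubated with compound 15 min at room temperature, then FITC-labeled alphaIIb peptide (100 nM final) added for another 15 min. Polarization read at Ex 480/Em 540.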
On the % scale 0 is the no-effect control and ±100 the full control effect.

Chain of Calcium and integrin-binding protein 1 (Homo sapiens) (Q99828 whole entry, looked up): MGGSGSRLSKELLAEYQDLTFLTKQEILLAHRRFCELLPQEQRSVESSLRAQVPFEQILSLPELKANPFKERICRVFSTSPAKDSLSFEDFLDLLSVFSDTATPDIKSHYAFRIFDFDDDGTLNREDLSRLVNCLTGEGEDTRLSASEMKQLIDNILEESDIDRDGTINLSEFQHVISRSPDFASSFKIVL

| Compound | activity change, negative = inhibition | Potency |
| --- | --- | --- |
| c1ccc(Cc2ncc3c(n2)CCNCC3)cc1 | -2.51% [at 114 µM] |  |
| O=C(/C=C/c1ccc(O)cc1)OC[C@H]1O[C@@H](OC(=O)/C=C/c2ccccc2)[C@H](O)[C@@H](O)[C@@H]1O | -4.35% |  |
| CC(C)=CCCC1(C)Oc2cc3c(c4c2C2C(O4)C(C)(O)CCC21)CN(C(CCC(=O)O)C(=O)O)C3=O (stereo not given) | -8.15% |  |
| CC1=CC(=O)CC(C)(CO[C@@H]2O[C@H](CO)[C@@H](O)[C@H](O)[C@H]2O)C1(O)/C=C/C(C)=C/C(=O)O (stereo not given in full) | 1.4% |  |
| CC1(C)CC[C@]2(C(=O)O[C@@H]3O[C@H](CO)[C@@H](O)[C@H](O)[C@H]3O)CC[C@]3(C)C(=CCC4[C@@]5(C)C[C@@H](O)[C@H](O)[C@@](C)(CO)C5CC[C@]43C)C2C1 (stereo not given in full) | 1.85% [at 30.2 µM] |  |
| NCCOCCOCCNC(=O)Cc1ccc(Nc2nc(NCc3ccc(F)cc3)nc(NCC3CCCCC3)n2)cc1 | -13.4% [at 114 µM] |  |
| C=C(C)[C@H]1C[C@@H](O)C(=C)CC[C@@H](O)C(=C)[C@@H](O)C1 | -4.55% [at 114 µM] |  |
| CC1=CC(=O)C2C(C)(C)CC(O)CC2(C)C1CO (stereo not given) | -2.27% [at 114 µM] |  |
| CC(=O)OC(CSC1CCC(=O)OC(C)CCC(=O)C1)C(=O)O (stereo not given) | -0.294% |  |
| CCN[C@@H]1C[C@H](N)[C@@H](O[C@H]2OC(CN)=CC[C@H]2N)[C@H](O)[C@H]1O[C@H]1OC[C@](C)(O)[C@H](NC)[C@H]1O |  | inactive |
| C/C=C(/C)C(=O)O[C@H]1C=C(C)C[C@H](OC(=O)c2ccc(O)cc2)C2[C@](O)(C(C)C)CC[C@@]21C (stereo not given in full) | 2.38% [at 30.2 µM] |  |
| C=C1CCC2C(C)(C)C(O)CCC2(C)C1CCC(C)CCOC(=O)CCC(=O)O (stereo not given) | -8.6% |  |
| CC(=O)N1c2ccccc2C2(O)CC3C(=O)NC(CC(C)C)C(=O)N3C12 (stereo not given) | 0.22% |  |
| O=C(/C=C/c1ccc(O)cc1)OC[C@]12O[C@H]1[C@@H](O)[C@@H]1C=CO[C@@H](O[C@@H]3O[C@H](CO)[C@@H](O)[C@H](O)[C@H]3O)[C@@H]12 | 1.29% |  |
| COC(=O)c1cc(CN2CCN(C(=N)N)CC2)cc(C(=O)N2CCN(C(=O)c3ccc(C(=N)N)cc3)CC2)c1 | -0.852% [at 114 µM] |  |
| CC1(C)CCCC2(C)C3=C(C(=O)OC3O)C(O)CC12 (stereo not given) | 1.86% [at 114 µM] |  |
| C[C@@H]1O[C@@H](O[C@H]2[C@H](OC(=O)C34CCC5(C)C(=CCC6C7(C)CC(O)C(O[C@@H]8O[C@H](C(=O)O)[C@@H](O)[C@H](O)[C@H]8O)C(C)(C(=O)O)C7CCC65C)C3CC(C)(C)CC4O)O[C@H](C)[C@@H](O)[C@@H]2O)[C@H](O)[C@@H](O[C@@H]2OC[C@](O)(CO)[C@H]2O[C@@H]2O[C@H](CO)[C@@H](O)[C@H](O)[C@H]2O)[C@H]1O (stereo not given in full) | -1.08% [at 12.4 µM] |  |
| NCc1ccc(OCCCc2sc(-c3ccc4c(c3)/C(=N/Nc3nc5ccccc5s3)CCC4)nc2C(=O)O)cc1 |  | inactive |
| C/C=C(\C)C(=O)O[C@@H](C)[C@H]1CC[C@]2(O)C3CCC4C[C@@H](OC5CC(OC)C(OC6CC(OC)C(OC7CC(OC)C(OC8OC(C)C(OC9OC(CO)C(O)C(O)C9O)C(OC)C8O)C(C)O7)C(C)O6)C(C)O5)CC[C@]4(C)C3[C@H](O)[C@@H](O)[C@]12C (stereo not given in full) | -0.005% [at 12.4 µM] |  |
| COC(=O)C1(Cc2ccc(O)cc2)OC(=O)C(OC)=C1c1ccc(O)cc1 (stereo not given) | 0.509% |  |

| Compound | activity change, negative = inhibition | Potency |
| --- | --- | --- |
| C=C[C@H]1[C@H](O[C@@H]2O[C@H](CO)[C@@H](O)[C@H](O)[C@H]2O)OC=C2C(=O)OCC[C@]21O | -2.19% |  |
| CCOC(=O)[C@H](CCc1ccccc1)N[C@@H](C)C(=O)N1C2CCCCC2C[C@H]1C(=O)O (stereo not given in full) | -1.92% [at 114 µM] |  |
| C[C@@H]1C[C@H](O)/C=C/[C@H](O)[C@@H](O)CC(=O)O1 | 4.42% [at 114 µM] |  |
| COc1cc(/C=C/C(=O)O[C@H]2[C@H](OC(=O)/C=C/c3cc(OC)c(O)c(OC)c3)O[C@H](CO[C@@H]3O[C@H](CO)[C@@H](O)[C@H](O)[C@H]3O)[C@@H](O)[C@@H]2O)ccc1O | 1.99% [at 30.2 µM] |  |
| CC(=C/C(=O)O)/C=C/[C@]1(O)[C@@]2(C)CO[C@]1(C)C[C@H](O[C@@H]1O[C@H](CO)[C@@H](O)[C@H](O)[C@H]1O)C2 | 3.29% |  |
| CO[C@@]12CC3[C@@H]([C@@H](O)[C@@H](OC(C)=O)C4[C@](C)(COC(C)=O)CCC[C@]34C)[C@@H](C)C1=CC(=O)O2 (stereo not given in full) | 4.13% |  |
| CC(=O)OC1C=C(C(=O)O)C2(CO)CCC(C)C(C)(CCc3ccoc3)C2C1 (stereo not given) | 0.218% |  |
| O=C1NCc2nc3ccccc3c(=O)n2C1Cc1c[nH]c2ccccc12 (stereo not given) | -3.41% |  |
| COc1cc(C(=O)OC[C@H]2O[C@H](O[C@@]3(CO)O[C@@H](CO)[C@H](O)[C@H]3O)[C@H](O)[C@@H](O)[C@@H]2O)ccc1O | -2.79% |  |
| CC(=O)OC1C(O)C(C)=C(CCC(C)CC(=O)O)C2(C)CCCC(C)(C)C12 (stereo not given) | -3.43% |  |
| C=CC(C)(O)CC/C=C(\C)C(=O)OC1CC2(C(=O)O)CCC3(C)C(=CCC4C5(C)CCC(OC6OC(COC7OCC(O)C(O)C7O)C(O)C(OC7OCC(O)C(O)C7O)C6OC6OC(CO)C(O)C(O)C6OC6OCC(O)C(O)C6O)C(C)(C)C5CCC43C)C2CC1(C)C (stereo not given) | -4.39% [at 12.4 µM] |  |
| CC(=O)O[C@H](C[C@@H](C)[C@H]1C(=O)[C@H](O)[C@@]2(C)[C@@H]3CCC4C(C)(C)[C@@H](O[C@@H]5OC[C@H](O)[C@H](O)[C@H]5O)CC[C@@]45C[C@@]35CC[C@]12C)[C@@H]1OC1(C)C (stereo not given in full) | 2.19% [at 30.2 µM] |  |
| OCC1=CC[C@@H]2C=CO[C@@H](O[C@@H]3O[C@H](CO)[C@@H](O)[C@H](O)[C@H]3O)[C@H]12 | -2.94% |  |
| CCCCS(=O)(=O)Nc1ncnc(OCCOc2ncc(Br)cn2)c1-c1ccc(Br)cc1 | -2.32% [at 114 µM] |  |
| C=CCc1ccc(O[C@@H]2O[C@H](CO[C@@H]3O[C@@H](C)[C@H](O)[C@@H](O)[C@H]3O)[C@@H](O)[C@H](O)[C@H]2O)cc1 | -1.5% |  |
| C[C@@H]1CCN(C(=O)CC#N)C[C@@H]1N(C)c1ncnc2[nH]ccc12 | 1.78% [at 114 µM] |  |
| CC1(C)C(=O)N2c3ccccc3[C@]3(CC(n4cnc5ccccc5c4=O)C(=O)O3)[C@H]2N1O (stereo not given in full) | -3.03% |  |
| O=c1ccn(C2OC(CO)C(O)C2O)c(=O)[nH]1 (stereo not given) | -2.52% [at 114 µM] |  |
| COC1CC(=O)C23C(=O)NC(CC(C)C)C2C(C)C(C)=CC3/C=C(\C)CCC1O (stereo not given) | 3.93% |  |
| O=C(O)c1cc(O[C@@H]2O[C@H](CO[C@@H]3OC[C@@H](O)[C@H](O)[C@H]3O)[C@@H](O)[C@H](O)[C@H]2O)c2ccccc2c1O | -9.83% |  |
